# Results taken from PubChem BioAssay (Tox21).
# Where “and” joins values, the source holds several entries; their conditions need not be identical. Identical values can stand only once. A structure can be active in one record and inactive in another. Calls of active or inactive are those of the source. Where a call stands in place of a potency, no number is given. Unless noted, calls follow the shape of the dose curve; as a rule, active = well fitted curve in the direction sought with a large enough effect in the repeat runs; inconclusive = weak or mixed curves; inactive = no such curve, though single readings can be large; an effect the other way counts as inactive or inconclusive.
# What was measured:
# [1] = qHTS assay to identify small molecule antagonists of the glucocorticoid receptor (GR) signaling pathway - cell viability counter screen (AID 720693); conditions: GR-bla HeLa viability, CellTiter-Glo luminescence, 18 h, with 5 nM dexamethasone present; series mostly up to 58.5 µM; also: nearly all actives have a fitted effect of over 55% in size; also: potency is read from the fitted curve at half-maximal effect
# [2] = qHTS assay for identifying genotoxic compounds that show differential cytotoxicity against isogenic chicken DT40 cell lines with known DNA damage response pathways - wild type cell line (AID 743012); conditions: DT40 wild type chicken cells viability, CellTiter-Glo, 40 h; series mostly up to 68.4 µM; also: nearly all actives have a fitted effect of over 60% in size; also: potency is read from the fitted curve at half-maximal effect
# Outline: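 Cells (DT40 wild type, 300/well) are treated with DMSO-dissolved compounds after a ~0.5 h pre-incubation and kept 40 h at 37 C/5% CO2. Viability is then measured by CellTiter-Glo luminescence following 30 min at room temperature.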
# [3] = qHTS assay for identifying genotoxic compounds that show differential cytotoxicity against isogenic chicken DT40 cell lines with known DNA damage response pathways - Rad54/Ku70 mutant cell line (AID 743015); conditions: DT40 Rad54/Ku70 mutant viability, CellTiter-Glo, 40 h; series mostly up to 66.8 µM; also: nearly all actives have a fitted effect of over 60% in size; also: potency is read from the fitted curve at half-maximal effect
# [4] = qHTS assay to identify small molecule antagonists of the androgen receptor (AR) signaling pathway - cell viability counter screen (AID 743033; also: nearly all actives have a fitted effect of over 45% in size; also: potency is read from the fitted curve at half-maximal effect); conditions: AR-bla HEK293 viability, CellTiter-Glo luminescence, 16 h; series mostly up to 58.5 µM
# [5] = qHTS assay to identify small molecule antagonists of the androgen receptor (AR) signaling pathway using the MDA cell line - cell viability counter screen (AID 743041; also: nearly all actives have a fitted effect of over 45% in size; also: potency is read from the fitted curve at half-maximal effect); conditions: MDA-kb2 viability, CellTiter-Fluor, 16 h, cells co-treated with R1881 androgen agonist; series mostly up to 70.3 µM
# Outline: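 MDA-kb2 AR-luc human breast carcinoma cells (MMTV-luciferase, AR/GR responsive) were treated with compounds plus R1881 agonist for 16 h at 37 °C. Viability was read as CellTiter-Fluor fluorescence in the same wells as the reporter assay.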
# [6] = qHTS assay to identify small molecule antagonists of the thyroid receptor (TR) signaling pathway - cell viability counter screen (AID 743064); conditions: GH3.TRE-Luc viability, CellTiter-Fluor, 24 h; series mostly up to 70.3 µM; also: nearly all actives have a fitted effect of over 50% in size; also: potency is read from the fitted curve at half-maximal effect
# Outline: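 Viability of T3-stimulated (1 nM final) GH3.TRE-Luc cells is measured by CellTiter-Fluor fluorescence after 23.5 h compound exposure at 37 °C plus 30 min reagent incubation.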
# [7] = qHTS assay to identify small molecule antagonists of the thyroid receptor (TR) signaling pathway (AID 743065); conditions: GH3.TRE-Luc, T3-stimulated luciferase inhibition, 23.5 h; series mostly up to 70.3 µM; also: nearly all actives have a fitted effect of over 55% in size; also: potency is read from the fitted curve at half-maximal effect
# Outline: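 GH3.TRE-Luc rat pituitary cells carrying two TR response elements driving luciferase were plated for 4 h, given compound plus 1 nM T3 (final), and incubated 23.5 h at 37 C. ONE-Glo luminescence measured reporter inhibition; CellTiter-Fluor fluorescence tracked cytotoxicity.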
# [8] = system: thyroid hormone receptor (rat, GH3 cells); assay: qHTS assay to identify small molecule agonists of the thyroid receptor (TR) signaling pathway (AID 743066; calls by dose curve; also: potency is read from the fitted curve at half-maximal effect); conditions: GH3.TRE-Luc cells, TR agonist luciferase, 24 h; series mostly up to 83.9 µM
# [9] = molecular target: Estrogen receptor (Homo sapiens) (UniProt P03372); assay: qHTS assay to identify small molecule antagonists of the estrogen receptor alpha (ER-alpha) signaling pathway (AID 743069; active = well fitted curve in the direction sought with a large enough effect in the signal ratio in the repeat runs, not every such curve was filed as active; inconclusive = weak or mixed curves, or effect the other way; inactive = no such curve, though single readings can be large or run the other way; the % refers to the signal ratio; also: potency is read from the fitted curve at half-maximal effect); conditions: HEK293 ER-alpha-UAS-bla, beta-lactamase ratio, antagonist mode; series mostly up to 69.4 µM
# Estrogen receptor (Homo sapiens), sequence (P03372 whole entry, looked up): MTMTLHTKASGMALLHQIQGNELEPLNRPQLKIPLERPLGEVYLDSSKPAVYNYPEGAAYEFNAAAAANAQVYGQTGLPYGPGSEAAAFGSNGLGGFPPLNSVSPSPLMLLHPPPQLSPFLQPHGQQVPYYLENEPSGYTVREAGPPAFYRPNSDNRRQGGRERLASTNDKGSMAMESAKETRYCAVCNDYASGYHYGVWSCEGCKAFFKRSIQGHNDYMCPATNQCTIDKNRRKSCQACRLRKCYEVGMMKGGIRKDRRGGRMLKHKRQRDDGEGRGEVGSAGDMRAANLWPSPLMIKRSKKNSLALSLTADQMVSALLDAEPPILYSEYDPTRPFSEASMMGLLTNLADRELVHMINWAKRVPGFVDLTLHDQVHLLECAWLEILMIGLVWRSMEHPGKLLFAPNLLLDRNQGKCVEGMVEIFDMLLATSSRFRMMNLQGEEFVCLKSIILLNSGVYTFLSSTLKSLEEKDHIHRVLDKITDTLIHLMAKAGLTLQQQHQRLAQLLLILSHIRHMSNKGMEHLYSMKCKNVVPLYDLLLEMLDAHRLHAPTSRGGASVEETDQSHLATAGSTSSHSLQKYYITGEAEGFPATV
# Outline: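 HEK293 cells stably carrying an ER-alpha-UAS-bla beta-lactamase reporter were pre-cultured overnight in 2% charcoal-stripped FBS medium. Test compounds in DMSO were added together with 17beta-estradiol for 18 hr at 37C. Read-out was fluorescence after 2 hr with LiveBLAzer B/G FRET substrate at room temperature.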
# [10] = qHTS assay to identify small molecule antagonists of the estrogen receptor alpha (ER-alpha) signaling pathway - cell viability counter screen (AID 743074; calls by dose curve; also: nearly all actives have a fitted effect of over 45% in size; also: potency is read from the fitted curve at half-maximal effect); conditions: ERalpha-bla HEK293 viability, CellTiter-Glo luminescence, 18 h; series mostly up to 69.4 µM
# [11] = molecular target: Estrogen receptor (Homo sapiens) (UniProt P03372); assay: qHTS assay to identify small molecule agonists of the estrogen receptor alpha (ER-alpha) signaling pathway (AID 743075; calls by dose curve; also: potency is read from the fitted curve at half-maximal effect); conditions: HEK293 ER-alpha-UAS-bla, beta-lactamase FRET ratio, 18 h; series mostly up to 70.1 µM
# [12] = molecular target: Estrogen receptor (Homo sapiens) (UniProt P03372); assay: qHTS assay to identify small molecule agonists of the estrogen receptor alpha (ER-alpha) signaling pathway using the BG1 cell line (AID 743079); conditions: BG1Luc4E2 cells, ERE-luciferase agonist, 22 h; activation: at 70.3 µM (top of the series) unless noted; also: nearly all actives have a fitted effect of over 20% in size; also: potency is read from the fitted curve at half-maximal effect
# [13] = qHTS assay to identify small molecule antagonists of the estrogen receptor alpha (ER-alpha) signaling pathway using the BG1 cell line (AID 743080; calls by dose curve;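 also: BG1 cells stimulated with 17beta-estradiol alongside compound; nearly all actives have a fitted effect of over 25% in size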); conditions: BG1Luc4E2 ERE-luciferase antagonist mode, luminescence; series mostly up to 70.3 µM
# Outline: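 Endogenous full-length ER-alpha in BG1-Luc-4E2 cells drives a stably integrated 4×ERE luciferase gene; compounds were tested against 17beta-estradiol over 21.5 h, with luminescence and multiplexed viability fluorescence recorded.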
# [14] = qHTS assay to identify small molecule antagonists of the estrogen receptor alpha (ER-alpha) signaling pathway using the BG1 cell line - cell viability counter screen (AID 743081); conditions: BG1Luc4E2 viability, CellTiter-Fluor, 22 h; series mostly up to 70.3 µM;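 also: compound given together with 17beta-estradiol as the ER stimulus; nearly all actives have a fitted effect of over 45% in size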; also: potency is read from the fitted curve at half-maximal effect
# [15] = molecular target: Aromatase (Homo sapiens) (UniProt P11511); assay: qHTS assay to identify aromatase inhibitors (AID 743083); conditions: MCF-7 aro ERE, testosterone-driven ERE luciferase, 24 h; series mostly up to 70.3 µM; also: nearly all actives have a fitted effect of over 55% in size; also: potency is read from the fitted curve at half-maximal effect
# Aromatase (Homo sapiens), sequence (P11511 whole entry, looked up): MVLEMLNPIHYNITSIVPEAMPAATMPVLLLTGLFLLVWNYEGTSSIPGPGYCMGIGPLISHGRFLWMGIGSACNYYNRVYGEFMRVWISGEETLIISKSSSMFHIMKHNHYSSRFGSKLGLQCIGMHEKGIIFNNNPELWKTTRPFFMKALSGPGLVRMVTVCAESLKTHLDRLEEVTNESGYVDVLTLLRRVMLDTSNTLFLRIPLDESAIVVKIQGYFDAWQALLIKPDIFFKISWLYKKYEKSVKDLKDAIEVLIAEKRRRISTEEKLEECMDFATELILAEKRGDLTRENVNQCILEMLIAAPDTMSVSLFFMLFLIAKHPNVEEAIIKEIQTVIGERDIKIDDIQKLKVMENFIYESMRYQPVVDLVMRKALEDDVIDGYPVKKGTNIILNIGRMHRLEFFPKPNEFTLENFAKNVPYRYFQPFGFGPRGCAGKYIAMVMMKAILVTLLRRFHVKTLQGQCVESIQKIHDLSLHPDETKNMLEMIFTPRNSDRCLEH
# [16] = qHTS assay for identifying genotoxic compounds that show differential cytotoxicity against isogenic chicken DT40 cell lines with known DNA damage response pathways - Rev3 mutant cell line (AID 743014); conditions: chicken DT40 Rev3-/- viability, CellTiter-Glo, 40 h; series mostly up to 68.4 µM; also: nearly all actives have a fitted effect of over 55% in size; also: potency is read from the fitted curve at half-maximal effect
# [17] = molecular target: Androgen receptor (Homo sapiens) (UniProt P10275); assay: qHTS assay to identify small molecule antagonists of the androgen receptor (AR) signaling pathway (AID 743035; active = well fitted inhibition curve with a large enough effect in the signal ratio in the repeat runs, not every such curve was filed as active; inconclusive = weak or mixed curves, or effect the other way; inactive = no such curve, though single readings can be large or run the other way; the % refers to the signal ratio; also: potency is read from the fitted curve at half-maximal effect); conditions: HEK293 AR-UAS-bla, R1881-stimulated, beta-lactamase FRET, 16 h; series mostly up to 58.5 µM
# Androgen receptor (Homo sapiens), sequence (P10275 whole entry, looked up): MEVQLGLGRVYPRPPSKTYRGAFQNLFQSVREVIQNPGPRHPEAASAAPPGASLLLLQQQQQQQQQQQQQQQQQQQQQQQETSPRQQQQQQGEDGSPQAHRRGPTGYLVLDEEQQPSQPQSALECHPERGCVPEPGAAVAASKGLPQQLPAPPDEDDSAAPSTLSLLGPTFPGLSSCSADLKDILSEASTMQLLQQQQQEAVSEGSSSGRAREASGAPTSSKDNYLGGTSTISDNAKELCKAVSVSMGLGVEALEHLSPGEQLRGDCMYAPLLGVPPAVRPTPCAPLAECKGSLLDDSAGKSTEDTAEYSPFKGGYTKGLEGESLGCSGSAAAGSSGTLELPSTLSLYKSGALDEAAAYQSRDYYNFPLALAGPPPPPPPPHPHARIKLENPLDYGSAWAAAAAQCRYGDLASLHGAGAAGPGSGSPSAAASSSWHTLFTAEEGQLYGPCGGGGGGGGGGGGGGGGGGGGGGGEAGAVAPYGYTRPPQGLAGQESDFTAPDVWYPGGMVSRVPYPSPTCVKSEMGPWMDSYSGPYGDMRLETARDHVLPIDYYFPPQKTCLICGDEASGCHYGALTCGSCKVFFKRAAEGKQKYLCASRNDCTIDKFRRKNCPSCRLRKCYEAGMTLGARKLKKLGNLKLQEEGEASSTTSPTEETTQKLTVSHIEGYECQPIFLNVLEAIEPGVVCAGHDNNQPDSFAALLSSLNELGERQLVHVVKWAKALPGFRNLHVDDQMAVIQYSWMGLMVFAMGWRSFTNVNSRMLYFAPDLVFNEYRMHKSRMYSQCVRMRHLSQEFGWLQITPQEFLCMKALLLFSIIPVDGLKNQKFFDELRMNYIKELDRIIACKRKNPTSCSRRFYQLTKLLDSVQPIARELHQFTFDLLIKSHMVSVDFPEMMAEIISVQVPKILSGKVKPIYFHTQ
# Outline: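 Antagonism is scored as loss of R1881-driven beta-lactamase reporter expression in HEK293 cells carrying the reporter under a UAS element, after 16 h co-treatment at 37C and a 2 h room-temperature FRET substrate read.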
# [18] = molecular target: Androgen receptor (Homo sapiens) (UniProt P10275); assay: qHTS assay to identify small molecule agonists of the androgen receptor (AR) signaling pathway using the MDA cell line (AID 743040; also: nearly all actives have a fitted effect of over 20% in size); conditions: MDA-kb2 AR-luc cells, MMTV luciferase, 16 h, stronger effect = higher value
# Outline: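 MDA-kb2 breast carcinoma cells stably carrying an MMTV-driven luciferase reporter (AR- and GR-responsive) were seeded and held 5 h at 37C, 0% CO2, then exposed to compounds in DMSO for 16 h. Luminescence was read 30 min after ONE-Glo addition.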
# [19] = molecular target: Androgen receptor (Homo sapiens) (UniProt P10275); assay: qHTS assay to identify small molecule antagonists of the androgen receptor (AR) signaling pathway using the MDA cell line (AID 743042; also: nearly all actives have a fitted effect of over 55% in size; also: potency is read from the fitted curve at half-maximal effect); conditions: MDA-kb2 AR-luc, MMTV luciferase, R1881 antagonist, 16 h; series mostly up to 70.3 µM
# Outline: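 MDA-kb2 cells (human breast carcinoma, stably carrying an MMTV-luciferase reporter responsive to AR and GR) were plated at 3,000 cells/well and preincubated 5 hr at 37C, then given compound plus R1881 agonist for 16 h. ONE-Glo luminescence was read.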
SMILES,Potency [1],Potency [2],Potency [3],Potency [4],Potency [5],Potency [6],Potency [7],Potency [8],Potency [9],Potency [10],Potency [11],Potency [12],Potency [13],Potency [14],Potency [15],Potency [16],Potency [17],activity change ([18]; at 70.3 µM (top of the series)),activity change ([18]; at 95 µM (top of the series)),Potency [19]
CC(C)COC(=O)c1ccccc1C(=O)OCC(C)C,inactive,27.3 µM (active),48.6 µM (active),inactive,inactive,inactive,inactive,inactive,inactive,inactive,13.8 nM [inconclusive] (active) and inactive,21.7 µM (active),inactive,inactive,inactive,,,,,
CC1(C)C(C(=O)OC(C#N)c2cccc(Oc3ccccc3)c2)C1(C)C (centres undefined),inactive,inactive and 48.5 µM (active),inactive and 54.4 µM (active),inactive,inactive,inactive,,inactive,inactive,inactive,inactive,,inactive,inactive,48.9 µM (active),inactive,,,,
OC(c1ccc(Cl)cc1)(c1cncnc1)c1ccccc1Cl (centres undefined),inactive,10.9 µM (active),49.4 µM (active) and 6.11 µM (active),,inactive,inactive,61.1 µM (active),inactive,54.9 µM [inconclusive] (active),inactive,17.7 µM [activator] (active) and 61.6 µM [inconclusive] (active),9.69 µM (active),inactive,inactive,,35 µM (active) and 6.86 µM (active),,,,
CSc1nc(NC(C)C)nc(NC(C)C)n1,inactive,inactive,,inactive,inactive,inactive,inactive,inactive,inactive,inactive,inactive,inactive,inactive,inactive,inactive,,,,,
c1ccc(C2CO2)cc1 (centres undefined),inactive,inactive,inactive,inactive,inactive,inactive,,,,inactive,,,,inactive,inactive,inactive,,,,
CCC[CH2][Sn]([Cl])([Cl])[CH2]CCC,6.24 µM (active) and 6.16 µM (active),438 nM (active) and 17.2 nM (active),348 nM (active) and 17.2 nM (active),1.4 µM (active) and 389 nM (active),1.96 µM (active) and 2.73 µM (active),34.4 nM (active),49.2 nM (active) and 10.9 nM (active),,786 nM [inconclusive] (active) and 692 nM [inconclusive] (active),6.24 µM (active) and 2.75 µM (active),44.2 µM [inconclusive] (active) and 43.6 µM [inconclusive] (active),,,2.46 µM (active) and 770 nM (active),694 nM (active) and 172 nM (active),276 nM (active) and 17.2 nM (active),,,,
Oc1ccc(Cl)cc1Cc1ccccc1,,21.1 µM (active) and 6.19 µM (active),29.8 µM (active) and 48.6 µM (active) and 16.5 µM (active),inactive and 38.9 µM (active) and 39.4 µM (active),inactive,48.6 µM (active) and 36.7 µM (active),54.5 µM (active) and 43.3 µM (active),inactive,,inactive and 49 µM (active) and 12.4 µM (active),,,,inactive,27.3 µM (active) and 30.9 µM (active),26.6 µM (active) and 54.5 µM (active) and 21.3 µM (active),19.5 µM (active),-0.884% (inactive) and -9.7% (inactive),-7.19% (inactive),inactive and 54.5 µM (active)
CCOP(=O)(O)OCC (tested in a mixture with another compound),17.2 µM (active),inactive and 96.1 nM (active),inactive and 96.1 nM (active),inactive and 17.2 µM (active),,inactive and 7.63 µM (active),,inactive,,inactive and 27.3 µM (active),,,,inactive and 54 µM (active),,inactive and 85.6 nM (active),,,,
O=S(=O)(O)C(F)(F)C(F)(F)C(F)(F)C(F)(F)C(F)(F)C(F)(F)C(F)(F)C(F)(F)F,inactive,inactive and 54.5 µM (active),,inactive,inactive,47200 nM (active),51.9 µM (active) and 61.1 µM (active),inactive,,inactive,,,,inactive,inactive,61.1 µM (active) and 48.6 µM (active),,,,
CC(C)CON=O,inactive,inactive,inactive,inactive,inactive,inactive,,,inactive,inactive,inactive,inactive,inactive,inactive,inactive,inactive,,,,
O=C1Nc2ccc(Cl)cc2C(c2ccccc2)=NC1O (centres undefined),inactive,,,inactive,inactive,inactive,54.9 µM (active),inactive,,inactive,,,,inactive,inactive,,,,,
Nc1ccc([N+](=O)[O-])cc1N,inactive,27.3 µM (active),13.7 µM (active) and 19.3 µM (active),inactive,,24.3 µM (active) and 43.3 µM (active),48.5 µM (active) and 48.6 µM (active),inactive,,,,,,,inactive,43.2 µM (active) and inactive,,,,
Cc1ccc(N=CN(C)C=Nc2ccc(C)cc2C)c(C)c1,inactive,inactive and 30.6 µM (active),inactive and 30.6 µM (active),inactive,inactive,inactive and 48.5 µM (active),,inactive,inactive,inactive,inactive,inactive,inactive,inactive,inactive,inactive and 38.5 µM (active),,,,
CC(C)(c1ccccc1)c1ccc(O)c(C(C)(C)c2ccccc2)c1,21.7 µM (active) and 24.5 µM (active),21.5 µM (active) and 9.69 µM (active),13.6 µM (active) and 9.69 µM (active),48.5 µM (active) and 49 µM (active),,13.6 µM (active) and 12.2 µM (active),15.2 µM (active) and 13.7 µM (active),1.52 µM (active),inactive,54.9 µM (active),,,,60.6 µM (active) and inactive,60.6 µM (active),15.2 µM (active) and 8.63 µM (active),,,,
